This is an account of results in PubChem BioAssay AID504652 (National Center for Advancing Translational Sciences (NCATS), 2011).

SMILES strings stand for the structures. Where “and” joins values, the source holds several entries; their conditions need not be identical. Equal values may be shown once. The campaign covered roughly 360,000 compounds. About 11,000 (3.1%) were called active. The list comes from a sample in which actives are over-represented; it also holds similar structures and randomly drawn compounds. Values without a mark were called inactive. No stated cut-off is given here; in the data, active means activity change below about -30%; inactive means the rest.
On the % scale 0 is the no-effect control and ±100 the full control effect.

Chain of D(1A) dopamine receptor (Homo sapiens) (P21728 whole entry, looked up): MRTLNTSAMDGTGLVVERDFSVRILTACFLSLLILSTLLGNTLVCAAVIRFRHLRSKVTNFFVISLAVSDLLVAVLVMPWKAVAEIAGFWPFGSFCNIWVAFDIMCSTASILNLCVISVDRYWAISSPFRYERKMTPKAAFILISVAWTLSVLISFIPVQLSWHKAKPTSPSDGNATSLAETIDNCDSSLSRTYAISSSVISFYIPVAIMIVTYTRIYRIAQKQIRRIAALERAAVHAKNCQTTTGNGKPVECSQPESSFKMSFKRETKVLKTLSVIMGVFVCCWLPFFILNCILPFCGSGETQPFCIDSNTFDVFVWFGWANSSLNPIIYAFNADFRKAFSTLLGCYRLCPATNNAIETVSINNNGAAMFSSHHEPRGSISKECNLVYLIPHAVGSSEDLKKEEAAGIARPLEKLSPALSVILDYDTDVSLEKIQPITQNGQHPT

The target in the test is D(1A) dopamine receptor (Homo sapiens) (UniProt P21728). The test can be described thus: Antagonist of Human D 1 Dopamine Receptor: qHTS. Particulars: HEK293 TREx D1 cells, calcium flux, dopamine EC80; at 10 µM; stronger effect = lower value. The method in brief:
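Tetracycline-induced HEK293 T-REx cells with force-coupled D1 receptor were loaded with a no-wash calcium dye. Compound was added after a 10 s baseline and read kinetically for 180 s; EC80 dopamine was then added and calcium flux followed another 180 s.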
Background: qHTS replaces the single test concentration by a dilution series.
In the case of `COc1ccc(CNC(=O)CCc2c(C)nn(-c3ccc(N4CCCC4)nn3)c2C)cc1`, the activity change, negative = inhibition was 8.22%.
For `COc1ccc(CCn2cc3c(c2-c2ccc(Br)cc2)c(=O)n(C)c(=O)n3C)cc1OC`, the activity change, negative = inhibition is 2.27%.
Then `CCc1cccc(NC(=O)c2cnc(N3CCOCC3)c3ccccc23)c1`, with -4.31%.
The same measure for `Cn1c(=O)c2c(nc(Oc3ccc(C#N)cc3)n2Cc2ccc(Cl)cc2Cl)n(C)c1=O`: 17.3%; for `Cn1c(=O)c(=O)n(C)c2cc(S(=O)(=O)NCCN3CCN(c4ccccc4F)CC3)ccc21`: -46.1% (active).
Then `CCN(CC)c1ccc(NS(=O)(=O)c2cc(-c3cc(C)no3)ccc2C)c(C)c1`, with -8.08%; and `COc1ccc(CCNC(=O)c2cnc3sc(N4CCCCCC4)nn3c2=O)cc1OC`, with -6.51%; and `O=C(/C=C/c1ccc(Cl)cc1)N1CCN(c2ccccc2[N+](=O)[O-])CC1`, with -7.39%.
As to `O=S(=O)(c1cccc(-c2nnc3n2CCCCC3)c1)N1CCOCC1`, the activity change, negative = inhibition was 2.28%.
The same measure for `CCOc1cccc(CNC(=O)c2ccc(N3CCCC3)c(NC(=O)Nc3ccccc3CC)c2)c1`: 4.78%; for `COc1ccc(S(=O)(=O)c2cn(C)c3cc(N4CCCCC4)c(F)cc3c2=O)cc1`: -5.11%; for `COc1ccc(C2(Nc3cccc(F)c3)C(=O)c3ccccc3C2=O)cc1`: -16%.
Then `O=C1C(F)N([S+](=O)([O-])c2ccc3c(c2)OCCO3)CCN1[S+](=O)([O-])c1c(F)cccc1F` (centres undefined), with -5.38%; and `O=C(NCCCN1CCCC1=O)c1cccc(S(=O)(=O)NCc2ccccc2)c1`, with -24.9%; and `CC(=O)c1c(C)n(-c2ccc(C)cc2)c2ccc(O)cc12`, with -50.8% (active).
Consider `O=CN1CCN(C(=O)c2ccc(Br)o2)CC1`, for which the activity change, negative = inhibition is -36.1% (active).
The same measure for `CCOC(=O)c1cc2c(=O)n3ccccc3nc2n(CCCOC)c1=NC(=O)C(C)Oc1ccccc1` (centres undefined): -0.513%.
The same measure for `Cc1ccc2sc(NNC(=O)c3ccc4c(c3)OCCO4)nc2c1C`: 23.4%; for `COc1cc(Br)cc2cc(S(=O)(=O)c3ccccc3)c(=O)oc12`: -1.47%.
Then `COc1ccc(NC(=O)/C(Cl)=C(/Cl)S(=O)Cc2ccc(C)cc2)cn1` (centres undefined), with -37.4% (active); and `COc1ccc(N2CCN(S(=O)(=O)c3ccc4c(c3)N(C(C)=O)CCO4)CC2)cc1`, with -18%; and `COc1ccc(-c2cn3c(n2)sc2cc(C(=O)Nc4ccccc4F)ccc23)cc1`, with -2.21%.
Regarding `CSCCC(NC(=O)c1ccccc1)C(=O)N1CCN(Cc2ccc(Cl)cc2)CC1` (centres undefined), the activity change, negative = inhibition is 18.2%.
The same measure for `O=c1oc(-c2ccco2)nc2sc3c(c12)CCCCC3`: -12.2%.
Regarding `Cc1ccccc1C(=O)N1CCN(c2ccc(NC(=O)c3cccs3)cc2)CC1`, the activity change, negative = inhibition is -61.2% (active).
Then `COc1cccc(NC(=S)N(Cc2ccc(C)cc2)Cc2ccccn2)c1`, with -4.38%.
Take `CSc1ccc(CCNC(=O)c2cc(C)nc3c2c(C)nn3-c2cccc(F)c2)cc1`: the activity change, negative = inhibition is -11.8%.
Then `O=C(CSC1=Nc2ccccc2C2=NC(c3ccccc3)C(=O)N12)NCC1CCCO1` (centres undefined), with -47% (active).
The same measure for `CCOc1ccc(CNC(=O)c2ccc(CS(=O)c3ccccc3)o2)cc1` (centres undefined): -7.56%; for `COc1ccccc1NC(=O)[C@H](COCc1ccccc1)NC(=O)OC(C)(C)C`: -13.2%.
The same measure for `O=C(NCCc1c[nH]c2ccc(Cl)cc12)c1ccc([N+](=O)[O-])cc1`: -40.2% (active); for `CCCNC(=O)C1CCC(Cn2c(=O)c3sccc3n(Cc3ccccc3F)c2=O)CC1` (centres undefined): -11.6%; for `CN1CCN(c2oc(-c3ccc(COc4ccc(Cl)cc4)o3)nc2C#N)CC1`: -30.2% (active).
Turning to `CN1CC(c2ccccc2)C2(COc3ccccc3C2=O)C12C(=O)Nc1ccccc12` (centres undefined), the activity change, negative = inhibition was -39.3% (active).
The same measure for `COc1cccc(CNCCSc2nnnn2C)c1OCc1ccccc1Cl`: -5.2%; for `COCCCNC(=S)NC(=O)c1ccc([N+](=O)[O-])cc1`: 5.38%; for `COC(=O)c1ccc(Nc2ncnc3sccc23)cc1`: -42.9% (active).
On to `COc1ccc(NC(=O)c2ccc3nc(C(C)C)oc3c2)cc1OC`, for which the activity change, negative = inhibition was 13.3%.
Then `O=C(CNC(=O)c1ccc(Cl)c(C(F)(F)F)c1)OC(C(=O)Nc1cc(C(F)(F)F)ccc1Cl)c1ccccc1` (centres undefined), with 7.72%.
Then `O=C(NCc1ccc(Cl)cc1)c1cc(=O)nc2sc(-c3ccccc3)nn12`, with 0.956%.
The same measure for `CC[C@@]12C(=O)N(c3ccccc3)C(=O)N1[C@H](c1ccc(Br)cc1)[C@@H]1C(=O)N(C(C)(C)C)C(=O)[C@@H]12`: -1.44%.
Turning to `COc1cccc(NC(=O)N(Cc2cn(C)c3ccccc23)C2CCCCCC2)c1`, the activity change, negative = inhibition was 17.7%.
The same measure for `CCn1c(CNC(=O)c2ccc(OC)c(OC)c2)nnc1SCC(=O)Nc1ccccc1`: -0.592%.
Take `c1ccc2cc(OCCN3CCCC3)ccc2c1`: the activity change, negative = inhibition was 12.7%.
The same measure for `O=C(c1cnn(-c2ccc(F)cc2)c1-n1cccc1)N1CCN(c2ccc(F)cc2)CC1`: 1.87%; for `Cc1ccc(CCNC(=O)c2ccc3c(c2)N(Cc2cc(C)ccc2C)C(=O)c2ccccc2S3=O)cc1` (centres undefined): -1.98%.
The same measure for `Cc1ccc(CNC(=O)c2cc(-c3ccccc3C)n(CC3CC(c4cccc([N+](=O)[O-])c4)=NO3)n2)cc1` (centres undefined): -15.8%; for `CCCCC(CCC(=O)Nc1ccc(C(=O)OCC)cc1)C(=O)O` (centres undefined): -5.38%; for `COc1ccc(OC)c(-c2csc(-c3c(N)c(C(=O)c4ccccc4)n4ccccc34)n2)c1`: -9.07%.
In the case of `COc1ccccc1C(=O)OCc1cc(=O)n2nc(-c3cccs3)sc2n1`, the activity change, negative = inhibition is -28%.
Then `CCOc1ccc(N(CC(=O)NCCc2ccc(F)cc2)S(=O)(=O)c2ccccc2)cc1`, with -32.1% (active).
The same measure for `Cc1ccc(OCCSc2nc(-c3cccs3)nc3cc(=O)[nH]n23)cc1Cl`: -20.2%; for `COc1ccc(C(=O)Nc2onc3c2CCCC3)cc1`: -17.5%; for `CCCCCOC(=O)NCCOC(=O)Nc1ccc(C(=O)OCC)cc1`: -34.7% (active).
The same measure for `O=C(CSCc1cnn(-c2ccccc2)c1-n1cccc1)NCc1ccccc1Br`: 7.2%; for `COc1ccc(C2Nc3ccccc3C(=O)N2Cc2ccccc2)cc1Cn1nnc2ccccc21` (centres undefined): 12.5%.
As for `CC(C)c1ccc(NC(=O)Cn2c3ncccc3c(=O)n2-c2ccccc2)cc1`, the activity change, negative = inhibition was -16.2%.
The same measure for `O=C(Nc1ccc(Oc2ccccc2)cc1)C1CCN(S(=O)(=O)c2ccc(Cl)cc2)CC1`: -14.4%; for `CC(C)c1ccc2c(c1)c(SC(C)(C)C)c(CC(C)(C)C(=O)O)n2Cc1ccc(Cl)cc1`: -36.5% (active) and -38.2% (active); for `O=C(CCc1nc(CN2CCN(S(=O)(=O)c3ccc(F)cc3)CC2)no1)N1CCCCC1`: 11.3%.
Then `O=C(C1CC1)N1CCc2cc(Br)cc(S(=O)(=O)N3CCN(c4ccccc4F)CC3)c21`, with -2.36%; and `COCCCn1c(Cc2csc(Nc3cccc(Cl)c3)n2)nnc1SCC(=O)OC1CCCCC1`, with 12.9%; and `Cc1cccc(OCC(=O)N(Cc2ccc(C(C)C)cc2)Cc2ccco2)c1C`, with -14.7%.
Then `Cc1oc(C)c2c(=O)cc(-c3ccc4c(c3)OCO4)cc(OC(=O)c3ccc(Cl)cc3)c12`, with -1.78%; and `CCc1sc(C(=O)N2CCN(CC(=O)Nc3cccc(F)c3)CC2)cc1C`, with -30.4% (active).
Turning to `Cc1nc2cc(NC(=O)Nc3cccc(F)c3)ccc2n1C`, the activity change, negative = inhibition is -4.15%.
The same measure for `COc1cc(OC)c(NC(=O)c2cnc(N3CCCC3)nc2C)cc1Cl`: -35.8% (active).
Then `O=C1CN(C(=O)Nc2ccccc2C(F)(F)F)C(c2ccccc2)c2c(sc3c2CCCC3)N1` (centres undefined), with -10.2%; and `Cc1ccc(N2CC(C(=O)Nc3ccc(N(C)C)cc3)CC2=O)cc1Cl` (centres undefined), with 2.7%; and `Cc1cc(C)cc(NC(=O)CCS(=O)(=O)c2cc3c4c(c2)CCN4C(=O)CC3)c1`, with 20.6%.
The same measure for `CCn1c2ccccc2c2nnc(SCC(=O)O)nc21`: 6.1%; for `CC(C)NC(=O)NC(=O)CSc1nnc(-c2ccccc2F)n1N`: 2.73%; for `CCOC(=O)CSc1nnc(NC(=O)c2cccc(S(=O)(=O)N3CCCCC3)c2)s1`: -31.1% (active).
For `O=C(c1ccc2c(c1)N(Cc1ccc(Cl)cc1)C(=O)c1ccccc1S2(=O)=O)N1CCCCC1`, the activity change, negative = inhibition is 5.67%.
The same measure for `COC(=O)c1cc(NC(=O)c2sc3ccccc3c2Cl)cc(C(=O)OC)c1`: 5.62%; for `COC(=O)c1ccc(Oc2nc(NC(C)C)nc(SC)n2)cc1`: -9.38%.
For the compound `CC1=C(c2ccc(C)cc2)S(=O)(=O)NC1=NCCCN1CCN(c2cc(C)ccc2C)CC1`, the activity change, negative = inhibition is 10.4%.
Then `Cn1cccc1C(=O)NNC(=O)COc1ccc(Br)cc1`, with 16.4%; and `Cc1ccc(NC(=O)NC(C)c2c(-n3cccc3)sc(C)c2C)c(C)c1` (centres undefined), with -16%.
Then `Cn1c(COc2ccccc2C(C)(C)C)nc2ccccc21`, with -65.7% (active); and `COc1ccc(-n2cc(-c3ccccc3)c3c(=S)nc[nH]c32)cc1`, with -0.706%.
The same measure for `Cc1nc2ccn(Cc3cccs3)c(=O)c2cc1C(=O)NCc1ccc(Cl)cc1`: -27.7%; for `CC(C)Cc1nnc(NC(=O)CCc2ccccc2)s1`: 3.92%.
For the compound `O=C(NCCC1=CCCCC1)c1ccc2c(c1)N(Cc1ccccc1F)C(=O)c1ccccc1S2(=O)=O`, the activity change, negative = inhibition is -12.5%.
Take `CC(C)(C)OC(=O)N1CCC(c2c(C(=O)Nc3ccc4c(c3)OCO4)cnn2-c2ccccc2)CC1`: the activity change, negative = inhibition was 1.48%.
The same measure for `C#CCOCCOCCOCCNc1nc(N2CCN(C(=O)[C@H](CCC(=O)O)n3cc(C(N)CO)nn3)CC2)nc(N2CCN(C(=O)[C@H](CCCCN)n3cc(C(N)CC(C)C)nn3)CC2)n1` (some centres undefined): -32.3% (active).
Take `Clc1ccc(CSc2nncn3c2cc2occc23)cc1`: the activity change, negative = inhibition was -0.2%.
Then `CCCCN(C)CCCNC(=O)CN1N=C(c2ccc(OC)cc2)CCC1=O`, with 3.24%.
Then `Cc1nn(CC(=O)NCCc2ccccc2)c(=O)c2c1sc1ccccc12`, with -1.1%.
